The source of these data is the supplement of paper PMC4166925.

± gives the standard deviation of the averaged measurements. Whole data set: some 33,000 sequences, median “E-score (dimensionless, -0.5 to 0.5)” near -0.046, cut for the highest 2% near 0.36. Shown is part of a subset that was picked to be rich in the highest values.

This test has as its system T1, SpTbr T-box DNA-binding domain (GST fusion).
T1 sequence: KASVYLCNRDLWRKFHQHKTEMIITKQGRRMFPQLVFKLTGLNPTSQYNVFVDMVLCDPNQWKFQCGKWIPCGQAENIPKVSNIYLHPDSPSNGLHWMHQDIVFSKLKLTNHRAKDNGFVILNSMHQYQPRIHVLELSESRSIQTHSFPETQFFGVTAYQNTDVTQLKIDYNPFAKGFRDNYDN
In words: PBM E-score of 8-mer (E-score (dimensionless, -0.5 to 0.5)); Tbr is Tbrain of the sea star Patiria miniata (Pm) or the sea urchin Strongylocentrotus purpuratus (Sp); higher = stronger binding preference. To be noted: the construct has about 5 more residues each side. The method, boiled down:
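Expression of GST-fused Tbr T-box DNA-binding domains, each holding the full T-box plus roughly five flanking residues, was carried out in BL21 E. coli at 20 °C, with purification by glutathione affinity chromatography. Universal Agilent arrays made double-stranded by primer extension were incubated with the protein at 200 nM in PBS (pH 7.5), then scanned and quantified. All ungapped 8-mers were scored from probe intensities, and each received an enrichment E-score from the Universal PBM Analysis Suite, averaged over duplicate arrays.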
Take GGACAACA: the “PBM E-score of 8-mer” value was determined as 0.0909 ± 0.012. Consider CACGTTGC, for which the “PBM E-score of 8-mer” value was 0.101 ± 0.025. Next, AGCGTTAA: 0.36 ± 0.025; AGCACCCT: 0.202 ± 0.025; CAGGACTA: -0.191 ± 0.029. With AACTCTGC, the “PBM E-score of 8-mer” value was 0.164 ± 0.011. As for AACCCCGC, the “PBM E-score of 8-mer” value turned out to be 0.136 ± 0.034. Turning to CCACTTAG, the “PBM E-score of 8-mer” value was determined as -0.0238 ± 0.042. Next, TAAATGTA: -0.0999 ± 0.021; CACCTGAC: 0.374 ± 0.0049. In the case of GAACAAAA, the “PBM E-score of 8-mer” value came out at -0.0265 ± 0.017. With CCCAATGA, the “PBM E-score of 8-mer” value stood at -0.198 ± 0.013.

For AGAAGGTG, the “PBM E-score of 8-mer” value came to 0.386 ± 0.015. Take AACGCCTG: the “PBM E-score of 8-mer” value turned out to be 0.292 ± 0.006.

For CGCACCGA, the “PBM E-score of 8-mer” value was 0.0672 ± 0.045. Next, AGTGTCGC: 0.412 ± 0.016. Next, CGTTGGGA: -0.121 ± 0.024. As for CATCGCGC, the “PBM E-score of 8-mer” value is 0.259 ± 0.032. Regarding CACCTTAC, the “PBM E-score of 8-mer” value was 0.413 ± 0.017. Next, AGAGGTGC: 0.394 ± 0.014; AACCTCTG: -0.137 ± 0.075; TCGTGTCA: 0.294 ± 0.0086. Next, CTGACACC: 0.4611 ± 0.0014; CCCTGTCG: -0.00439 ± 0.04; CGTTGAAG: 0.0941 ± 0.031.

Regarding AAGTGGTA, the “PBM E-score of 8-mer” value was 0.083 ± 0.018. CACTTAGG: the “PBM E-score of 8-mer” value was 0.117 ± 0.04.

Regarding ATCGCGCC, the “PBM E-score of 8-mer” value came out at 0.4021 ± 0.0011. As for CAGAGCAG, the “PBM E-score of 8-mer” value is -0.246 ± 0.033. On to CAAGGAAC, for which the “PBM E-score of 8-mer” value was -0.142 ± 0.03. In the case of CGGTGCCA, the “PBM E-score of 8-mer” value amounted to 0.119 ± 0.02. For ACAGCCAA, the “PBM E-score of 8-mer” value was found to be 0.00932 ± 0.037. As for AGTGTCAA, the “PBM E-score of 8-mer” value was found to be 0.453 ± 0.0054. Next, GCTCTCAC: 0.312 ± 0.028; ACACCCCC: 0.363 ± 0.015; AACTTGCG: 0.198 ± 0.0091. Take CCACACCG: the “PBM E-score of 8-mer” value is 0.226 ± 0.071. In the case of GGCCCAGA, the “PBM E-score of 8-mer” value stood at -0.2892 ± 0.0023. GCCCGTCC: the “PBM E-score of 8-mer” value worked out at -0.216 ± 0.0065.

For CGAGGTCC, the “PBM E-score of 8-mer” value is -0.207 ± 0.017. Next, TGTGCTAA: 0.26 ± 0.011; CATTCGCA: 0.384 ± 0.0068; TCACACGA: 0.387 ± 0.0091.

For the sequence ACGCAACA, the “PBM E-score of 8-mer” value was 0.121 ± 0.024. GAACCTGC: the “PBM E-score of 8-mer” value was -0.126 ± 0.13.

For ACACCATA, the “PBM E-score of 8-mer” value was determined as 0.231 ± 0.071. For AGACTTTC, the “PBM E-score of 8-mer” value worked out at 0.00343 ± 0.055. Take CTGACATC: the “PBM E-score of 8-mer” value came to -0.107 ± 0.031.

AGCGAAAA: the “PBM E-score of 8-mer” value came out at -0.0276 ± 0.011. For AAGGTGGC, the “PBM E-score of 8-mer” value is 0.372 ± 0.0085. With GCTCACAA, the “PBM E-score of 8-mer” value came to 0.174 ± 0.018. In the case of CAGTGTCG, the “PBM E-score of 8-mer” value is 0.266 ± 0.0072. In the case of ATTGTCGA, the “PBM E-score of 8-mer” value was 0.0605 ± 0.042.

With ACGTGTGC, the “PBM E-score of 8-mer” value is 0.253 ± 0.017. Next, ATTCTGTC: 0.04 ± 0.016; ATCGTACC: -0.157 ± 0.03.

Take CGCGCTAA: the “PBM E-score of 8-mer” value was 0.338 ± 0.0063. For the sequence CCATACCG, the “PBM E-score of 8-mer” value is -0.115 ± 0.017. Next, CGTGCGAC: 0.238 ± 0.029; GGTGTAAC: 0.349 ± 0.014.

On to CGTTCAAG, for which the “PBM E-score of 8-mer” value was -0.167 ± 0.0076. In the case of GAGCCCCA, the “PBM E-score of 8-mer” value was -0.124 ± 0.065.

Regarding CCCAGAGG, the “PBM E-score of 8-mer” value worked out at -0.127 ± 0.05. Regarding AGTGTCAC, the “PBM E-score of 8-mer” value worked out at 0.43943 ± 0.00026. On to CCACCAGG, for which the “PBM E-score of 8-mer” value was -0.177 ± 0.03. For the sequence CACACGTC, the “PBM E-score of 8-mer” value amounted to 0.451 ± 0.0092. On to AAGGCGTC, for which the “PBM E-score of 8-mer” value came to 0.372 ± 0.035. Take ACGATGGA: the “PBM E-score of 8-mer” value was determined as -0.0806 ± 0.066. Next, GGTGACCA: 0.075 ± 0.05; AATGGCTA: -0.134 ± 0.02; CACCTGCG: 0.425 ± 0.0075. Consider AGTGCTAC, for which the “PBM E-score of 8-mer” value is 0.245 ± 0.027. ATCGCGCA: the “PBM E-score of 8-mer” value worked out at 0.151 ± 0.015. Next, GCAGCCCC: -0.15 ± 0.027; TCGCGAGA: 0.367 ± 0.01; CTACCGAG: -0.07 ± 0.013. In the case of GCCTGCAC, the “PBM E-score of 8-mer” value was -0.0663 ± 0.051. Next, GAGACACA: 0.15 ± 0.01. Regarding CACCTTGG, the “PBM E-score of 8-mer” value was determined as 0.45 ± 0.005.

With GGTTGTTA, the “PBM E-score of 8-mer” value is 0.213 ± 0.048. Turning to GCTCCTAC, the “PBM E-score of 8-mer” value is 0.0646 ± 0.0047. Consider CGGAGATA, for which the “PBM E-score of 8-mer” value is 0.0372 ± 0.0019.

Consider CAGCAGAG, for which the “PBM E-score of 8-mer” value was -0.0309 ± 0.05. On to ACTCTTTA, for which the “PBM E-score of 8-mer” value was 0.0329 ± 0.022. For the sequence GCTGTGAA, the “PBM E-score of 8-mer” value stood at 0.4045 ± 0.0013. As to GCTTACAC, the “PBM E-score of 8-mer” value is 0.219 ± 0.012.

For the sequence AACACGTA, the “PBM E-score of 8-mer” value was 0.317 ± 0.018. As to CGGTTAAA, the “PBM E-score of 8-mer” value is -0.129 ± 0.16. For the sequence ACGGTGAG, the “PBM E-score of 8-mer” value turned out to be 0.0305 ± 0.02. As for TAACCTGA, the “PBM E-score of 8-mer” value worked out at -0.0659 ± 0.025. On to AGTAGGTA, for which the “PBM E-score of 8-mer” value turned out to be -0.00286 ± 0.076. In the case of ATCTCGGA, the “PBM E-score of 8-mer” value is -0.276 ± 0.03. Next, ACTAGGTG: 0.403 ± 0.012; CACCTGAA: 0.29 ± 0.0089; CTGTGACA: 0.31 ± 0.011. Next, CCACTTAC: 0.161 ± 0.0085. Next, GTCACCCA: 0.203 ± 0.0083; ACGCACCT: 0.366 ± 0.0075; AGCTGTGC: 0.214 ± 0.041. For the sequence CAGAGTCG, the “PBM E-score of 8-mer” value worked out at 0.144 ± 0.077. Consider CACCAATG, for which the “PBM E-score of 8-mer” value is 0.179 ± 0.0061. For the sequence ACGTGTCA, the “PBM E-score of 8-mer” value stood at 0.458 ± 0.0068.

For CTTCGCTC, the “PBM E-score of 8-mer” value is -0.00285 ± 0.036. Consider GGTGAGAA, for which the “PBM E-score of 8-mer” value came to 0.4745 ± 0.0016.

For the sequence ACTTAGAG, the “PBM E-score of 8-mer” value was -0.0957 ± 0.015.

In the case of CATGAGTC, the “PBM E-score of 8-mer” value came out at -0.08024 ± 0.00076. With ATCTCACC, the “PBM E-score of 8-mer” value is 0.422 ± 0.0058. Take CCACGGGC: the “PBM E-score of 8-mer” value is -0.227 ± 0.019. Next, CAGGCCTC: -0.159 ± 0.029; ACAGCCCT: -0.109 ± 0.054.
